This note sets out measurements from article PMC7862700, “An all-to-all approach to the identification of sequence-specific readers for epigenetic DNA modifications on cytosine”.

Common to all, as to assay: DAPPL (digital affinity profiling via proximity ligation, sequencing); 10 mM Tris-HCl pH 7.5, 50 mM NaCl, 1 mM DTT, 4% glycerol, room temperature, 30 min; GST-TFs on glutathione beads, 16-mer random dsDNA library, 0.1% formaldehyde crosslink after washing; high values mean tight binding
One assay has as its target T1, FLI1 (Homo sapiens, UniProt Q01543 1-452).
T1 sequence: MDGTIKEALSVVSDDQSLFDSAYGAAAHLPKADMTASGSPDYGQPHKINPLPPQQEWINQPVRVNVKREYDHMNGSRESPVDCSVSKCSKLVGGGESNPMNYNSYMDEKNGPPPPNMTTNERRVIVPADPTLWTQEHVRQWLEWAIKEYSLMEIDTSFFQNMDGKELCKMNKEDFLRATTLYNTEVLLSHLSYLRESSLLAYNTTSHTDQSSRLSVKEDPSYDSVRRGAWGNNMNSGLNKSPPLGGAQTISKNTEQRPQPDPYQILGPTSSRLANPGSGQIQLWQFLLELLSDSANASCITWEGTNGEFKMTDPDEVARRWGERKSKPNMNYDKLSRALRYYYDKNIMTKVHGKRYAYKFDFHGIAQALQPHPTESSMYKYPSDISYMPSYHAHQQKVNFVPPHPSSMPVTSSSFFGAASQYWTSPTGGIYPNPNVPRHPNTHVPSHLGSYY
The following applies: protein: recombinant; tags: N-terminal GST; dsDNA, one strand shown. The essentials: (§1)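 Each value of binding signal is a hexamer's read frequency for a factor divided by the same hexamer's frequency in the tag-only sample. Barcoded, bead-captured GST fusions of human transcription factors made in yeast were pooled with that sample and incubated with 200 nmole of a random double-stranded 16-mer DNA library in Tris/NaCl/DTT/glycerol buffer at room temperature for 30 min. Washing, 0.1% formaldehyde crosslinking, proximity ligation, PCR and Illumina NextSeq500 sequencing followed.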

A further assay has as its target T2, ELK1 (Homo sapiens, UniProt P19419 1-428).
T2 sequence: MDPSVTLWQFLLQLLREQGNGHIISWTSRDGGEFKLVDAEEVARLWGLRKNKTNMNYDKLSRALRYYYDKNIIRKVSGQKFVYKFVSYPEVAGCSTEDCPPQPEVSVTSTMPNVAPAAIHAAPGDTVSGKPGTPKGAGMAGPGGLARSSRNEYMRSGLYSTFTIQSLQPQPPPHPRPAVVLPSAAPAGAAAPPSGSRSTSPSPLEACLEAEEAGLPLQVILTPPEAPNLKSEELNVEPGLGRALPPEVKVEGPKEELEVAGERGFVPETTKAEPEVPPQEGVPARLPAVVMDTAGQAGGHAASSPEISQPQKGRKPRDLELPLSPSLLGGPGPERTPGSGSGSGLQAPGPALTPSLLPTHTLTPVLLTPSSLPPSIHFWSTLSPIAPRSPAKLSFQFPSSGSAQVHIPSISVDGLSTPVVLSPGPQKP
The settings on record: protein: recombinant; tags: N-terminal GST; dsDNA, one strand shown. The essentials:
as §1

The target of another assay is T3, GABPA (Homo sapiens, UniProt Q06546 1-454).
T3 sequence: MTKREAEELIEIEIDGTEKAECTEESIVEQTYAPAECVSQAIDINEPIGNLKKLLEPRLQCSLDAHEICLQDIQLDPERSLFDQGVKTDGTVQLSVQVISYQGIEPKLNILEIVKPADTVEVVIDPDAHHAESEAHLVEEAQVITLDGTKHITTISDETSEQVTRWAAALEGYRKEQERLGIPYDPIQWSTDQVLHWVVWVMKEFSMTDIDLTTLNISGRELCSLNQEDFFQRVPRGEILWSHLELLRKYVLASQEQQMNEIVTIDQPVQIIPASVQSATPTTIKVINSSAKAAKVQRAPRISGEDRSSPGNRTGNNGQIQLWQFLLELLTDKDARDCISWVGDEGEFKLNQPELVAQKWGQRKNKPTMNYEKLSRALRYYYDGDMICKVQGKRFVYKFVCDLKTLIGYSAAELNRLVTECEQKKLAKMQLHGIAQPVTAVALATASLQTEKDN
The following applies: protein: recombinant; tags: N-terminal GST; dsDNA, one strand shown. The gist of the method:
as §1

Another assay concerns the target T4, ERG (Homo sapiens, UniProt P11308 1-479).
T4 sequence: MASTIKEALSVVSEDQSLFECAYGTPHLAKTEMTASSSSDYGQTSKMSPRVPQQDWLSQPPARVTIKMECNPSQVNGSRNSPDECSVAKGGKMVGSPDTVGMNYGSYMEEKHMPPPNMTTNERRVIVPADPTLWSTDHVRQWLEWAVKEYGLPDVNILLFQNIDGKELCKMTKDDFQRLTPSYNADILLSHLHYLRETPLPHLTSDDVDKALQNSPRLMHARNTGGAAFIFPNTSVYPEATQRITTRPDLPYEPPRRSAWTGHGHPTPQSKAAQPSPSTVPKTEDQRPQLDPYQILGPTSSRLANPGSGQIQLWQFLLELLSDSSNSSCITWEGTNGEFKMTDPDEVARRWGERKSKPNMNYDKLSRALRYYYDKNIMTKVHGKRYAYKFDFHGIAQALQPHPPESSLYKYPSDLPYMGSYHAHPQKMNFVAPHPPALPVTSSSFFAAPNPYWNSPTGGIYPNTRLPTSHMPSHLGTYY
The settings on record: protein: recombinant; tags: N-terminal GST; dsDNA, one strand shown. The essentials: as §1

The next assay addresses ELF1 (Homo sapiens, UniProt P32519 1-619). The settings on record: protein: recombinant; tags: N-terminal GST; dsDNA, one strand shown. The gist of the method:
as §1

In a further assay the target is T5, EHF (Homo sapiens, UniProt Q9NZC4 1-300).
T5 sequence: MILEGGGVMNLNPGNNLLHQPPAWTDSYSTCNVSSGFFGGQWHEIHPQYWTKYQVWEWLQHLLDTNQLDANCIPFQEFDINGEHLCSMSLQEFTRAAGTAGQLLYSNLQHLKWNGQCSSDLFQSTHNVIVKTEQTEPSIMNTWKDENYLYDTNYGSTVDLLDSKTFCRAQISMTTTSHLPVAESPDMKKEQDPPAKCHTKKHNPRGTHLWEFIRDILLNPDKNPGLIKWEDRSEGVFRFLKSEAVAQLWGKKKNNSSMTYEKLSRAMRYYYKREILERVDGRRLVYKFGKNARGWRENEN
The following applies: protein: recombinant; tags: N-terminal GST; dsDNA, one strand shown. The essentials: as §1

The next assay concerns the target SPI1 (Homo sapiens, UniProt P17947 1-270). The settings on record: protein: recombinant; tags: N-terminal GST; dsDNA, one strand shown. The essentials: as §1
The target of the next assay is SPIB (Homo sapiens, UniProt Q01892 1-262). The settings on record: protein: recombinant; tags: N-terminal GST; dsDNA, one strand shown. The essentials: as §1
Chain of SPIB (Q01892 whole entry): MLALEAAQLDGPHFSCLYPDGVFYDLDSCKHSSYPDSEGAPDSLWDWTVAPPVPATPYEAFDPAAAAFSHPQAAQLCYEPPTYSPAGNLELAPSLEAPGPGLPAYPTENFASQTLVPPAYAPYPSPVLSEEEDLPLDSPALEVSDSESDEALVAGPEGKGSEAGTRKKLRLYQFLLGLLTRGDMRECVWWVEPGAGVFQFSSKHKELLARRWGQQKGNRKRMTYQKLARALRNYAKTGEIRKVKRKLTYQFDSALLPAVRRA
Another assay concerns the target T6, ELK3 (Homo sapiens, UniProt P41970 1-407).
T6 sequence: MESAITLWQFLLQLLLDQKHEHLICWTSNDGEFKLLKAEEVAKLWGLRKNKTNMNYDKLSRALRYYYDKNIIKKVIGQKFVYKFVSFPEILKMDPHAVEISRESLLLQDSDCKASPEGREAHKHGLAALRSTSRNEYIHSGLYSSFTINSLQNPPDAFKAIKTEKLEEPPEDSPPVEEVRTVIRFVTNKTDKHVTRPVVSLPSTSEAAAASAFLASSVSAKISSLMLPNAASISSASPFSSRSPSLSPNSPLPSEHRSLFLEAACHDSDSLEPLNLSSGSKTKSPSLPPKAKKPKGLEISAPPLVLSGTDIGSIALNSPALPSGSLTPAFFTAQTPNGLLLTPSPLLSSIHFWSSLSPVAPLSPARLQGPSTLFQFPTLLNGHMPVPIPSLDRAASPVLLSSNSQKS
The settings on record: protein: recombinant; tags: N-terminal GST; dsDNA, one strand shown. The gist of the method:
as §1

For another assay, the target named is T7, FEV (Homo sapiens, UniProt Q99581 1-238).
T7 sequence: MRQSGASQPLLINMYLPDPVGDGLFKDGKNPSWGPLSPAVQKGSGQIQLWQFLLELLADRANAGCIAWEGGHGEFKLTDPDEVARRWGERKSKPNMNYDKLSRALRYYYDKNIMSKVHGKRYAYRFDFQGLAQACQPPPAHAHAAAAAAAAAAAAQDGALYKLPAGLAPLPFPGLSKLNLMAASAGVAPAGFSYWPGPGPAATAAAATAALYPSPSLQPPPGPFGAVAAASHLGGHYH
The following applies: protein: recombinant; tags: N-terminal GST; dsDNA, one strand shown. The gist of the method: as §1

The target in a further assay is ETV5 (Homo sapiens, UniProt P41161 1-510). The following applies: protein: recombinant; tags: N-terminal GST; dsDNA, one strand shown. The essentials: as §1
Chain of ETV5 (P41161 whole entry): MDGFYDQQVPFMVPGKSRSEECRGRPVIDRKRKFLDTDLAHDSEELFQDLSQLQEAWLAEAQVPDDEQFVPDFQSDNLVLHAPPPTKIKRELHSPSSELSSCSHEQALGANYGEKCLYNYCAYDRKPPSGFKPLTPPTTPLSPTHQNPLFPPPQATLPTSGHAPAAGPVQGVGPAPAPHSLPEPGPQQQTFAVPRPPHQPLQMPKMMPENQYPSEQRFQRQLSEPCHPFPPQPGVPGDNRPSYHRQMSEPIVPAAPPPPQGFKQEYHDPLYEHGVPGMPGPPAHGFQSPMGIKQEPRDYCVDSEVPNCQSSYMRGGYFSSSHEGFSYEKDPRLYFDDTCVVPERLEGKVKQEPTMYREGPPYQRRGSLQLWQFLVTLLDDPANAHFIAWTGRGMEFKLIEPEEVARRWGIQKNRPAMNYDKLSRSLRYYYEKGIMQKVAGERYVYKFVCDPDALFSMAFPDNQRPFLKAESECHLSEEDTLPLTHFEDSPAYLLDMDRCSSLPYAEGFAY
The next assay addresses HSF1 (Homo sapiens, UniProt Q00613 1-529). The following applies: protein: recombinant; tags: N-terminal GST; chain copies: 3; dsDNA, one strand shown. The essentials:
as §1

Another assay concerns the target ELF4 (Homo sapiens, UniProt Q99607 1-663). The following applies: protein: recombinant; tags: N-terminal GST; dsDNA, one strand shown. The essentials: as §1
A further assay deals with T8, ELK4 (Homo sapiens, UniProt P28324-2 1-405).
T8 sequence: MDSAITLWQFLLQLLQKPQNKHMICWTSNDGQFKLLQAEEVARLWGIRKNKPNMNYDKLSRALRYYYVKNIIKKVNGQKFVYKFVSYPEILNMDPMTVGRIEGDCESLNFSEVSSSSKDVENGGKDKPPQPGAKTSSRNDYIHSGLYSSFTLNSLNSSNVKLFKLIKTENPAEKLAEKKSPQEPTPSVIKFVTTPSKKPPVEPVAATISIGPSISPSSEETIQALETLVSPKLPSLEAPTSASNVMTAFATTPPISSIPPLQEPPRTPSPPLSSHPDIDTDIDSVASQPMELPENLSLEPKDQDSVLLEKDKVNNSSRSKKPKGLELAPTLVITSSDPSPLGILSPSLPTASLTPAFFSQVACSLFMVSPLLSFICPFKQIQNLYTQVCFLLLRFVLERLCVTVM
The following applies: protein: recombinant; tags: N-terminal GST; dsDNA, one strand shown. The gist of the method:
as §1

A further assay has as its target T9, ETV2 (Homo sapiens, UniProt O00321 1-342).
T9 sequence: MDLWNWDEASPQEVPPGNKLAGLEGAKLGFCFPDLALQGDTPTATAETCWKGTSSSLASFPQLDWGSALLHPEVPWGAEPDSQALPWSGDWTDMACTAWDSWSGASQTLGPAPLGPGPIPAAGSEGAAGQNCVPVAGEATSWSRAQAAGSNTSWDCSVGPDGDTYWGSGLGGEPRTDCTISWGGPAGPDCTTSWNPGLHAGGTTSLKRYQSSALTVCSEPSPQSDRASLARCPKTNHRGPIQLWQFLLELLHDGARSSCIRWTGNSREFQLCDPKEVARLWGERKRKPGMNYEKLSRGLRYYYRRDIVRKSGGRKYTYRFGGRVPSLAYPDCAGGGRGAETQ
The settings on record: protein: recombinant; tags: N-terminal GST; dsDNA, one strand shown. The gist of the method:
as §1

For a further assay, the target named is T10, ELF3 (Homo sapiens, UniProt P78545 1-371).
T10 sequence: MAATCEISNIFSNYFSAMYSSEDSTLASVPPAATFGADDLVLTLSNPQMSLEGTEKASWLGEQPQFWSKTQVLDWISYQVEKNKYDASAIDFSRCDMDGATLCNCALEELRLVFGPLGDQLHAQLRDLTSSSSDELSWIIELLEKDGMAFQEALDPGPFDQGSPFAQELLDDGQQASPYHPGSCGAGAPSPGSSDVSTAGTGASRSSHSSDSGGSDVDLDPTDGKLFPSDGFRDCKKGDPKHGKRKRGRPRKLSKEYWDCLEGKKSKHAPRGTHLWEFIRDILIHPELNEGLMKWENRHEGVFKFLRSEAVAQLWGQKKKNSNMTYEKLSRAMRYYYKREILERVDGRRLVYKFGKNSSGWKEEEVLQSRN
The following applies: protein: recombinant; tags: N-terminal GST; dsDNA, one strand shown. The gist of the method: as §1

Another assay concerns the target CRX (Homo sapiens, UniProt O43186 1-299). The following applies: protein: recombinant; tags: N-terminal GST; dsDNA, one strand shown. The essentials: as §1
The target in another assay is ETV1 (Homo sapiens, UniProt P50549 1-477). The following applies: protein: recombinant; tags: N-terminal GST; dsDNA, one strand shown. The essentials: as §1
Chain of ETV1 (P50549 whole entry): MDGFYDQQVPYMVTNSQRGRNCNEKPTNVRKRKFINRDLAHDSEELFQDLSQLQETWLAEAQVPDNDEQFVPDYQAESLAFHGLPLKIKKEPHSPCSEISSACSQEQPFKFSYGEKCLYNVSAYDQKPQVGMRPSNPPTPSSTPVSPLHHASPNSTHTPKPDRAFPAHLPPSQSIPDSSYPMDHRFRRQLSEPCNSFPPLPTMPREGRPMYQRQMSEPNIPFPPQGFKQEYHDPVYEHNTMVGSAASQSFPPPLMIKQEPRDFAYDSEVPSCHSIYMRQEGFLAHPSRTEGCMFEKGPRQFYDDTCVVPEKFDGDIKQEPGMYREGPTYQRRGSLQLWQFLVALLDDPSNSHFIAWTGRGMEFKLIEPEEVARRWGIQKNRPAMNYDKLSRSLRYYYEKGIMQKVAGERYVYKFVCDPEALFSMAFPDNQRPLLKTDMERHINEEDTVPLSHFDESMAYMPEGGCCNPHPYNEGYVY

Chain of ELF4 (Q99607 whole entry): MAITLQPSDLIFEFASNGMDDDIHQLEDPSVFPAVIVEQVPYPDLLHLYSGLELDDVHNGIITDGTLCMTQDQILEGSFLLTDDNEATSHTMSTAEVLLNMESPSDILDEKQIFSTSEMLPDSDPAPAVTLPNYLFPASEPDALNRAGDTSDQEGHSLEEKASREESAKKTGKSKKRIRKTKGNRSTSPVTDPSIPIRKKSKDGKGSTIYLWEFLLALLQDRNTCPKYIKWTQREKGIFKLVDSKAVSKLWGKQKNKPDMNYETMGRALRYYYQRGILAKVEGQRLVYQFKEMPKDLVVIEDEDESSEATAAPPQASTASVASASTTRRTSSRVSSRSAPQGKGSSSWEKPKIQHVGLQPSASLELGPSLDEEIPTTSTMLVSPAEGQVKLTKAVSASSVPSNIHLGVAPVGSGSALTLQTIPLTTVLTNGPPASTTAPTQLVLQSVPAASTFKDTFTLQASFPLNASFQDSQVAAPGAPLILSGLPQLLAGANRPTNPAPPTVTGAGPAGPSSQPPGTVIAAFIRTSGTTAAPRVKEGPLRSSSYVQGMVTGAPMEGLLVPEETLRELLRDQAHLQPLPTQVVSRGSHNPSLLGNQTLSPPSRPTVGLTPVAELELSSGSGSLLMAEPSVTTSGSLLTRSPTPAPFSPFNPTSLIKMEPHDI
Chain of CRX (O43186 whole entry): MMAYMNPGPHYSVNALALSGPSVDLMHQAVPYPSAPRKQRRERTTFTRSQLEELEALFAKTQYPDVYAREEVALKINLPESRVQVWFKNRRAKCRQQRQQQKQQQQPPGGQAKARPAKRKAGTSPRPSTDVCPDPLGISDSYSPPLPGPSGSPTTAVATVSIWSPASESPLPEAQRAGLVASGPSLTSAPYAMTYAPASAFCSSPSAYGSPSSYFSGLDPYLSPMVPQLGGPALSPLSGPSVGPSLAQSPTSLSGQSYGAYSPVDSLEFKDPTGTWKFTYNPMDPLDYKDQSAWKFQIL
Chain of HSF1 (Q00613 whole entry): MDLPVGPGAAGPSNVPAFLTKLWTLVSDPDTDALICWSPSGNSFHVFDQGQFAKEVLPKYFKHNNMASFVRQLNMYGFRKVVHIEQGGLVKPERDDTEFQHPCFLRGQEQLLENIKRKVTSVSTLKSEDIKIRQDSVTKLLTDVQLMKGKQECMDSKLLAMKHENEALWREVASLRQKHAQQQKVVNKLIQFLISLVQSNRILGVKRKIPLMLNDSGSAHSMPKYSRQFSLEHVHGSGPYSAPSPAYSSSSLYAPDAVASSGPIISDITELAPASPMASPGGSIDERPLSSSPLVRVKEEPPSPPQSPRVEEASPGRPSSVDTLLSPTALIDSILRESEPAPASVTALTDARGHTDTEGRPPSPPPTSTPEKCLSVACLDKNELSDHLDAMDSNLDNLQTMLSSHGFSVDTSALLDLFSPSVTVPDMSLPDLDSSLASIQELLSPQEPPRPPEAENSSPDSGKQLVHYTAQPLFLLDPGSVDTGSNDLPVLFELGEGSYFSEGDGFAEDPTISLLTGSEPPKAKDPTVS
Chain of ELF1 (P32519 whole entry): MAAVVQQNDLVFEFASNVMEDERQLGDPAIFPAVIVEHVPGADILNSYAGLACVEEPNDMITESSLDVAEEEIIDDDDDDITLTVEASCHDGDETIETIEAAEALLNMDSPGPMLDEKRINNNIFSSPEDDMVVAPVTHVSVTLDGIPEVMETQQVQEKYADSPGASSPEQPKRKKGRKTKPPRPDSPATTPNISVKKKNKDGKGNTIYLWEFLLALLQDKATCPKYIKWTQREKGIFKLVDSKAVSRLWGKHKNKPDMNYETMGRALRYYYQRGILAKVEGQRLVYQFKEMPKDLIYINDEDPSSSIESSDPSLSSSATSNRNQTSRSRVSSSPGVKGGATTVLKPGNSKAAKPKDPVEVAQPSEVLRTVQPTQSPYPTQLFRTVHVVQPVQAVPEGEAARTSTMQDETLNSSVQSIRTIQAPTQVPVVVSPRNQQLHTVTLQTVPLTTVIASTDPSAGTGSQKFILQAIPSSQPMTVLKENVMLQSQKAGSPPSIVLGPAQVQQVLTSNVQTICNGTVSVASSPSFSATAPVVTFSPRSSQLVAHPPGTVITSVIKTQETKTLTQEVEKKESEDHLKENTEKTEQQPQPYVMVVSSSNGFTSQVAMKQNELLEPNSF

Consider AAATAG, for which the binding signal was 1.18 fold enrichment (6-mer frequency, TF over GST control) with FLI1; 1.1 fold enrichment (6-mer frequency, TF over GST control) with ELK1; 1.12 fold enrichment (6-mer frequency, TF over GST control) in the assay with GABPA; 1.22 fold enrichment (6-mer frequency, TF over GST control) with ERG; 1.08 fold enrichment (6-mer frequency, TF over GST control) with ELF1; 1.19 fold enrichment (6-mer frequency, TF over GST control) with EHF. Also, the binding signal was 1.22 fold enrichment (6-mer frequency, TF over GST control) in the assay with SPI1; 1.15 fold enrichment (6-mer frequency, TF over GST control) in the assay with SPIB; 1.08 fold enrichment (6-mer frequency, TF over GST control) with ELK3; 1.16 fold enrichment (6-mer frequency, TF over GST control) with FEV; 1.2 fold enrichment (6-mer frequency, TF over GST control) in the assay with ETV5; 1.09 fold enrichment (6-mer frequency, TF over GST control) in the assay with HSF1. Moreover, the binding signal was 1.02 fold enrichment (6-mer frequency, TF over GST control) with ELF4; 1.15 fold enrichment (6-mer frequency, TF over GST control) with ELK4; 1.06 fold enrichment (6-mer frequency, TF over GST control) in the assay with ETV2; 1.17 fold enrichment (6-mer frequency, TF over GST control) with ELF3; 1.11 fold enrichment (6-mer frequency, TF over GST control) with CRX; 1.11 fold enrichment (6-mer frequency, TF over GST control) with ETV1.
